PNC assembly inh: inhibitors of perinucleolar compartment assembly. activity change (PNC), negative = inhibition, % at 10 µM. PC3M PTB-GFP, PNC prevalence imaging, 16 h; active compounds read low. 3.1% of 140,000 active. AID 2417;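 active = readout at or below -70, meaning at least 70% loss of cells showing the perinucleolar compartment, a nuclear body marking cancer cells; inconclusive = readout between -30 and a set limit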;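 note: plate controls were DMSO wells for no effect and camptothecin positive control wells for full effect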
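Read-out is percentage of cells bearing a perinucleolar compartment, from automated 20x imaging of fixed, Hoechst-stained PC3M PTB-GFP cells. Cells were seeded 4 h, then exposed 16 h to compound (23 nl of library stock) in duplicate plates.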
ALDH1A1 inh: ALDH1A1 (human) enzyme inhibition. Purified ALDH1A1, NADH fluorescence, propionaldehyde substrate. P00352. Potency, µM (top dose mostly 75.3 µM), for the others: at the highest dose activity, negative = inhibition, usual class: inhibitors. 7.3% of 220,000 active. AID 1030; active = well fitted inhibition curve with a large enough effect, not every such curve was filed as active; inconclusive = small, poorly fitted or top-dose-only effect, or another doubt; inactive = no such curve, though single readings can be large or run the other way;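 note: potency is the fitted concentration of half-maximal effect; plate controls were no enzyme wells and a reference inhibitor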
Target sequence (P00352 whole entry, looked up): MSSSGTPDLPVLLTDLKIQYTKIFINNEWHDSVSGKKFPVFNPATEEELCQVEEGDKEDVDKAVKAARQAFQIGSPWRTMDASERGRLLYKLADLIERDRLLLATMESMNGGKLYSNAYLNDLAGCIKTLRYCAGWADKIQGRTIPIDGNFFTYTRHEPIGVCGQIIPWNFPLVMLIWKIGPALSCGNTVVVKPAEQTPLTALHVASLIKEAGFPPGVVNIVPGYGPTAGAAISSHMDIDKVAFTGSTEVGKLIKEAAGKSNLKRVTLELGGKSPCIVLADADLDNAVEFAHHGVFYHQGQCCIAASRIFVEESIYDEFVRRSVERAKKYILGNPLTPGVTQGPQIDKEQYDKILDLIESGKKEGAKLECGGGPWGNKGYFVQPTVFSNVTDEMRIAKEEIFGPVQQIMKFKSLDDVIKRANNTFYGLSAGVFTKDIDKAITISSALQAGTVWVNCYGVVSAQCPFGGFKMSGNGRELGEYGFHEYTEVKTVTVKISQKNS
HPGD block: inhibitors of human 15-hydroxyprostaglandin dehydrogenase (HPGD). Potency, µM, for inactives: at the highest dose activity change, negative = inhibition, actives largely listed as inhibitors. 4.3% of 150,000 active. P15428. purified HPGD, NADH fluorescence kinetic, PGE2 substrate; active = well fitted inhibition curve with a large enough effect, not every such curve was filed as active; inconclusive = small, poorly fitted or top-dose-only effect, or another doubt; inactive = no such curve, though single readings can be large or run the other way; note: potency is the fitted concentration of half-maximal effect; % is set by controls: 0 for no effect and ±100 for the full control effect
Target sequence (P15428 whole entry, looked up): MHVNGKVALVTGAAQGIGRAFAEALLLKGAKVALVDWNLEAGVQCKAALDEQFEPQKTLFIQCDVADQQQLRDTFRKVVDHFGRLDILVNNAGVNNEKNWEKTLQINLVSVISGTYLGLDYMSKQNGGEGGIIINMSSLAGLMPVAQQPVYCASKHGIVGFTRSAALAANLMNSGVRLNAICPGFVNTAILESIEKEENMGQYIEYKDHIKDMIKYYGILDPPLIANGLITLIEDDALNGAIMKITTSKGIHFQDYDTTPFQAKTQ
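20 nM HPGD preincubated 15 min at room temperature with compound in 50 mM Tris-HCl pH 8, 0.01% Tween 20. Started with 1 mM NAD+ and 30 uM prostaglandin E2; NADH fluorescence (360/450 nm) read 5 times over 30-s intervals, last minus first.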
HTT cytoprotect: cytoprotection in Huntington HTT-Q103 PC12 cell model; PC12 HTT-Q103 induced, cytoprotection, ATP luminescence, 40 h; Potency, µM (highest dose often 56.4 µM), for inactives: cytoprotection (ATP increase), actives largely listed as activators; 0.14% of 230,000 active; AID 1471; note: potency is the fitted concentration of half-maximal effect; % of control where 0% means no effect; nearly all actives have a fitted effect of over 45% in size
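Readout: ATPlite luminescence (ATP level). Model: stable PC12, inducible Htt exon1 Q103-GFP. Inducer: tebufenozide, 100 nM final. Compounds: dose series. No G418 in medium.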
CBFb RUNX1 block: blocks binding between human CBF-beta and RUNX1. Q01196+Q13951. AlphaScreen CBFb-His/RUNX1-biotin binding, biochemical. Potency, µM (series often up to 59.8 µM), for inactives: top-dose activity, negative = inhibition, most hits filed as inhibitors. 230,000 tested, under 10 active. AID 1477; note: % of control where 0% means no effect
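Read-out: AlphaScreen. Format: His-CBF-beta with biotinylated RUNX1 (30 nM each) preincubated 20 min, compound 15 min, Ni-chelate plus streptavidin beads 90 min; room temperature throughout.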
HTT aggregate: mutant huntingtin aggregation inhibition. PC12 HttQ103-GFP aggregates, Acumen cytometry, 40 h. Potency, µM (series often up to 46.1 µM), without a hit: top-dose activity change, negative = inhibition, most hits filed as inhibitors. 1.1% of 220,000 active. AID 1688; note: potency is the fitted concentration of half-maximal effect; % is set by controls: 0 for no effect and ±100 for the full control effect; nearly all actives have a fitted effect of over 60% in size
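Multiplexed with ATP-based cell death, this channel scores GFP aggregates in PC12 cells expressing inducible HTTex1-Q103-GFP. Induction used 100 nM tebufenozide; compounds were tested in concentration series.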
The depositor's hits bear a star; ? = inconclusive; / = not tested or not shown; [ ] = another dose, or the depositor's remark. A selection: hits, their analogues and other compounds. The true share with any hit is near 11%. Unless noted, calls come from the whole dose curve; as a rule, active = well fitted curve in the direction sought with a large enough effect; inconclusive = small, poorly fitted or top-dose-only effect, or another doubt; inactive = no such curve, though single readings can be large; an effect the other way counts as inactive or inconclusive.

SMILES | PNC assembly inh | ALDH1A1 inh | HPGD block | HTT cytoprotect | CBFb RUNX1 block | HTT aggregate
O=C1c2cccc3c(O)ccc(c23)C(=O)N1Cc1ccco1 | / | 13µM* | / | 12%[10 µM] | 12% | -34%[9.22 µM]
CC(=O)Oc1ccc(N2C(=O)C3C4C=CC(C5CC45)C3C2=O)cc1[N+](=O)[O-] (centres undefined) | -12 | 6.3µM* | -29% | 10%[10 µM] | 7% | -17%
CCCCCCCCCCCCCCCC(=O)OCC(COP(=O)(O)OCC[N+](C)(C)C)OC(=O)CCCCCCCCCCCCCCC (centres undefined) | / | / | / | 3% | / | 8%
OC1CCCCC1 | / | 8% | -4% | -1% | 14%[21.7 µM] | /
O=C(Nc1ccc2c(c1)OCO2)c1cc(-c2ccncc2)nc2ccccc12 | / | -2% | / | -56% | -13% | 2%
O=C(c1ccc2c3c(cccc13)CC2)N1CCOCC1 | -21 | 14µM* | 11µM* | -12% | -2% | -13%
CC1(C)O[C@H]2C[C@@H]3[C@H]4CCC5=CC(=O)C=C[C@]5(C)[C@@]4(F)[C@@H](O)C[C@]3(C)[C@]2(C(=O)CO)O1 | / | 3% | -12% | -55% | 12% | 29%
O=C1C2C3C=CC(CC3)C2C(=O)N1/N=C/c1c[nH]c2ccccc12 (centres undefined) | / | ? | / | -67% | 5% | -1%
CCN(CC)S(=O)(=O)c1ccc(C(=O)OCC(=O)Nc2sc3c(c2C#N)CCCCC3)cc1 | 29 | ? | -22% | / | -1% | 4%
CCN1C(=O)/C(=C2/Sc3ccccc3N2CC)S/C1=N\c1ncn[nH]1 | / | ? | / | -3%[10 µM] | 4% | -12%[9.22 µM]
CCOc1cc(Cl)c(NC(=O)CC)cc1OCC | -114* | 9% | -1% | / | 4% | 18%
CC1CCN(CC(=O)NCc2ccccc2)CC1 | 4 | 1% | -24% | -5%[0.074 µM] | 8% | 2.5µM*
Cc1n[nH]c(=S)n1/N=C/c1cccc(OCc2ccccc2)c1 | / | -9% | / | -40% | -1% | ?
O=C(c1ccc2c(c1)OCO2)C1CCCN(Cc2cccn2-c2cccnc2)C1 (centres undefined) | / | ? | / | 18%[10 µM] | 2% | 27%[9.22 µM]
CN(C)c1ccnc(-c2ccccc2C(F)(F)F)n1 | / | 7% | -4% | 8% | / | /
COc1cc(/C=C2/SC(=O)N(Cc3ccccc3Cl)C2=O)ccc1OCc1ccncc1 | 26 | 0.45µM* | 1% | 0% | 0% | 3%
CCOC(=O)c1ccc(-n2c(=S)sc3c(=O)[nH]c(C)nc32)cc1 | ? | 7.1µM* | 6.3µM* | -12%[1.9 µM] | 3% | 6%
Cc1noc(C(=O)N2CC3(C)CC2CC(C)(C)C3)c1Cl (centres undefined) | ? | 18µM* | -8% | -26% | 0% | -6%
CC(Sc1nc(-c2ccccc2)cc(C(F)(F)F)n1)C(=O)Nc1sc2c(c1C#N)CCC2 (centres undefined) | -20 | 5% | -22% | -14% | -5% | -12%
CCOc1ccc(NC(=O)C(c2ccccn2)N(C(=O)CCl)c2ccc(OC)cc2)cc1 (centres undefined) | 8 | -7% | -11% | -17%[10 µM] | -19% | -13%
Cc1cc2ccccc2c[n+]1CC(O)C[n+]1cc2ccccc2cc1C | / | 0%[13.5 µM] | -13% | -7%[10 µM] | / | /
CN(C)C=O | / | 15% | 0% | -4% | -2%[21.7 µM] | /
CC(=O)c1sc(=S)n(-c2ccccc2)c1C | / | -6% | / | 2%[10 µM] | 0% | 15%[9.22 µM]
Cc1c(NC(=O)c2ccc(S(=O)(=O)N(C)c3ccccc3)cc2)c(=O)n(-c2ccccc2)n1C | / | 1% | / | -23% | -3% | 7%
COc1ccc(C(=O)NNC(=O)C(C)NC(=O)c2ccccc2NC(=O)c2ccco2)cc1 (centres undefined) | -93* | 2% | -15% | 20%[1.9 µM] | -1% | 23%
SMILES | PNC assembly inh | ALDH1A1 inh | HPGD block | HTT cytoprotect | CBFb RUNX1 block | HTT aggregate
CC1=NN(c2ccc(N)cc2)C(=O)C1 | 34 | ? | -2% | -13% | -11% | 19%[9.22 µM]
CCCCOC(=O)C1=C(C)Nc2nnnn2C1c1ccc(OC)c(OC)c1OC (centres undefined) | -20 | 8% | -1% | -22% | 1% | -16%
Cc1ccccc1OCC(O)Cn1nnc2ccccc21 (centres undefined) | -100* | -2% | -24% | -7%[10 µM] | -4% | -8%
COc1cc(Cl)cc(/C=C/c2ccc3ccccc3n2)c1OC(C)=O | -101* | ? | ? | -15%[10 µM] | ? | ?
S=C(NCCc1ccccc1)Nc1cccc2cnccc12 | / | 20µM* | / | 10%[10 µM] | -3% | 3.5µM*
CC(C)CC(=O)/C(=C\c1ccc(Cl)cc1Cl)n1cncn1 | 72 | 22µM* | ? | -30%[10 µM] | 1% | 29%
O=C(CC(c1ccccc1)c1ccccc1O)NCc1ccco1 (centres undefined) | 0 | 3% | 16µM* | 3% | -2% | 13%
C=C1C=CS(=O)(=O)N(C(C)C(=O)OC)C1 (centres undefined) | / | / | / | / | -15% | /
O=C(O)CCC1OC(=O)C(O)=C1c1ccccc1 (centres undefined) | / | / | / | 8%[10 µM] | 9% | -8%[9.22 µM]
O=C(CSc1n[nH]c(-c2ccccc2O)n1)N1CCCc2ccccc21 | -25 | 2% | 10µM* | -39%[10 µM] | 2% | ?
CCC(=O)Nc1ccc2nc(C3CC3)n(Cc3ccc(C(C)(C)C)cc3)c(=O)c2c1 | / | / | / | -14%[10 µM] | 12% | -12%[9.22 µM]
Nc1nc(Cl)nc2c1ncn2[C@@H]1O[C@H](CO)[C@H](O)C1F (some centres undefined) | / | / | / | -192% | / | -40%
COc1ccc(NN=Nc2nc3c([nH]2)c(=O)n(C)c(=O)n3C)cc1 | / | 8.9µM* | / | -10%[10 µM] | -11% | 19%[9.22 µM]
COc1cccc(NC(=O)CSc2ccccn2)c1 | -26 | 20µM* | 28µM* | -10% | 0% | 23%[9.22 µM]
O=C(O)c1nc(-c2ccccc2)[nH]c1C(=O)O | / | -8%[13.5 µM] | -13% | -21%[10 µM] | / | /
Cc1[nH]c(=S)sc1Cc1ccc(Cl)c(Cl)c1 | -4 | 25µM* | 16µM* | 1%[10 µM] | -19% | 17%
CCOc1ccc(N2C(=O)CN(C)C2=S)cc1 | 28 | 5% | -11% | 1%[10 µM] | -2% | 11%
COC(=O)/C=C/S(=O)(=O)c1ccc(NC(C)=O)cc1 | -7 | 0.32µM* | -5% | -141% | 4% | 10µM*
S=c1[nH]nc(-c2ccncc2)n1/N=C/c1ccccc1 | -28 | ? | 32µM* | 38%[10 µM] | 5% | 20%
COc1ccccc1N1CCN(/N=C/c2c(C)nn(-c3ccccc3)c2C)CC1 | -84* | -8% | -4% | 14%[10 µM] | -29% | -14%
